Bioassay records from PubChem BioAssay.
PPARg SRC3 recr: PPARgamma agonists recruiting SRC-3 coactivator, primary screen, biochemical | Peroxisome proliferator-activated receptor gamma (Homo sapiens), P37231 | biochemical PPARgamma/SRC-3 coactivator recruitment assay | activation, % at 8 µM | 200,000 compounds, 0.26% hits | AID 731, 2007; in the data active = activation above about 23%
Target sequence (P37231 whole entry, looked up): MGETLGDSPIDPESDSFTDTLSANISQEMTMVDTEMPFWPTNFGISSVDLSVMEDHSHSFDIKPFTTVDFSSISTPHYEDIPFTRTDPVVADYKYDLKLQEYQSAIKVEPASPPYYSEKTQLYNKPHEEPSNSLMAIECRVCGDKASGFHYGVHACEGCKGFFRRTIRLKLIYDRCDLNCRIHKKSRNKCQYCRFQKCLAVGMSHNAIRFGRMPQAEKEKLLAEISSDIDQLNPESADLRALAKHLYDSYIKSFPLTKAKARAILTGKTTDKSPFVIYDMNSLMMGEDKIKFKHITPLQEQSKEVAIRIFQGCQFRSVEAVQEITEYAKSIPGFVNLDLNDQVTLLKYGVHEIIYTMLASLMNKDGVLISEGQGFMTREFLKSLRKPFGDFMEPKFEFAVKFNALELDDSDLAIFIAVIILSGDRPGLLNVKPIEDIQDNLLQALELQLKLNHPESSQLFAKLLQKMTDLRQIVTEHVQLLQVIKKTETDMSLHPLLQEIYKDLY
SRC2 TRFRET art: TR-FRET signal artefacts, primary screen, artefact control for PPARgamma SRC-2 agonist project, biochemical | AID 1049, 2008 | 200,000 compounds, 0.4% hits | TR-FRET artefact counter-screen; active compounds read high | TR-FRET ratio at 8 µM
PPARg SRC-1 ag: PPARgamma agonists recruiting SRC-1 coactivator, primary screen, biochemical; 200,000 compounds, 0.41% hits; PPARgamma-SRC-1 coactivator recruitment biochemical assay; activation, % at 8 µM; in the data active = activation above about 19%
SRC1 TRFRET art: TR-FRET detection interference compounds, primary screen, artefact control for PPARgamma SRC-1 recruitment agonists, biochemical, TR-FRET emission ratio. TR-FRET detection artefact counter-screen; active compounds read high. TR-FRET ratio at 8 µM. 99,000 compounds, 0.34% hits. AID 1051, 2008; in the data active = TR-FRET ratio above about 2300
PPARg SRC-2 ag: agonists of PPARg-SRC-2 recruitment, primary screen, biochemical, HTS; Peroxisome proliferator-activated receptor gamma (Homo sapiens), P37231; PPARgamma LBD-SRC-2 recruitment; activation, % at 8 µM; 200,000 compounds, 0.34% hits; in the data active = activation above about 22%
SRC3 TRFRET art: TR-FRET detection interference compounds, artefact control for PPARgamma SRC-3 recruitment agonists, biochemical, TR-FRET ratio; TR-FRET artefact counter-screen, PPARgamma/SRC-3 format; active compounds read high; TR-FRET ratio at 8 µM; 99,000 compounds, 0.39% hits; AID 1048, 2008
Of the large screens only hits and unclear results are named; the others gave an inactive call. Shown are actives, neighbours in structure and some others; about 0.9% of the full set was active somewhere. Cut-off read from the data, not from the text of the source, unless noted: active = TR-FRET ratio above about 2000; inactive = the rest.

O=C(Cc1sc(-c2ccccc2Cl)nc1-c1ccccc1)Nc1ccccc1	PPARg SRC-1 ag 75 (no result: SRC1 TRFRET art, SRC3 TRFRET art)
Cc1ccc(C)c(S(=O)(=O)N2CCCOC2CNC(=O)C(=O)NCCC2=CCCCC2)c1 (stereo not drawn)	none
Cc1ccc(-c2csc(NC(=O)c3cc([N+](=O)[O-])ccc3N3CCOCC3)n2)cc1	PPARg SRC3 recr 23, SRC3 TRFRET art 2579
CN1C(=O)c2ccc(NC(=S)NC(=O)C(C)(C)C)cc2C1=O	none
COc1cc(-c2nc3ccccn3c2/N=C/c2ccc(F)cc2)ccc1O	none
CCCCNC(=O)CSc1nc2ccccc2c(=O)n1Cc1ccc2c(c1)OCO2	SRC2 TRFRET art 5232, PPARg SRC-2 ag 190.0 (no result: SRC1 TRFRET art, SRC3 TRFRET art)
CCOC(=O)c1ccc(N2CSC3=C(C#N)C(c4cccs4)CC(=O)N3C2)cc1 (stereo not drawn)	SRC2 TRFRET art 2211 (no result: SRC1 TRFRET art, SRC3 TRFRET art)
CSc1ccccc1NC(=O)Cn1c(-c2cscn2)nc2ccccc21	PPARg SRC-1 ag 24.3 (no result: SRC1 TRFRET art, SRC3 TRFRET art)
CCc1cc2ccc(OC)cc2nc1SCC(=O)NNC(=O)c1ccco1	SRC2 TRFRET art 2005
O=C(NCc1cc(Br)cc(Br)c1OC(=O)c1ccccc1[N+](=O)[O-])c1ccccc1	none
O=C(CSc1ncnc2c1nnn2Cc1ccccc1F)N1CCN(c2ccccc2)CC1	SRC2 TRFRET art 2938, PPARg SRC-2 ag 67.4 (no result: SRC1 TRFRET art, SRC3 TRFRET art)
COCC(=O)NCc1ccc2c(c1)cc(C)n2C	none
COC(=O)c1c(NC(NC(=O)c2ccccc2)(C(F)(F)F)C(F)(F)F)sc2c1CCN(C)C2	SRC2 TRFRET art 1983
CCN(CC)S(=O)(=O)c1ccc(N2CCOCC2)c(NC(=O)c2cc(-c3ccccn3)nc3ccccc23)c1	SRC1 TRFRET art 2421, SRC3 TRFRET art 2191
COC(=O)c1c(NC(=O)COC(=O)c2ccc(C)s2)sc2c1CCCCC2	none
O=C(Nc1ccc2oc(-c3ccc4ccccc4c3)nc2c1)c1ccc2c(c1)OCCO2	PPARg SRC-1 ag 27.1 (no result: SRC1 TRFRET art, SRC3 TRFRET art)
CCOC(=O)C1C(=O)NC(SC)=C(C#N)C1c1ccccc1F (stereo not drawn)	none
O=C(COC(=O)CCN1C(=O)c2cccc([N+](=O)[O-])c2C1=O)NCc1ccccc1	SRC2 TRFRET art 1993
Cc1oc2ccc(OC(=O)COc3c(F)c(F)c(F)c(F)c3F)cc2c1C(=O)OC(C)C	SRC2 TRFRET art 2175
CCCCC#Cc1ccccc1CC(=O)Nc1ccccc1	none
Cc1ccc(C2CC(c3ccccc3)=NN2C(=S)Nc2ccccc2)o1 (stereo not drawn)	none (no result: SRC1 TRFRET art, SRC3 TRFRET art)
O=[N+]([O-])c1ccccc1-c1ccc(C(=S)N2CCCC2)o1	SRC2 TRFRET art 1992
Cc1nc2ccc(NC(=O)CCS(=O)(=O)c3ccccc3)cc2s1	none
O=C(c1cc(-c2ccccn2)nc2c(Cl)cccc12)N1CCN(C(=O)C2CCCO2)CC1 (stereo not drawn)	none (no result: SRC1 TRFRET art, SRC3 TRFRET art)
COCCCN1C(=O)C(O)=C(C(=O)c2ccco2)C1c1ccc(Br)cc1 (stereo not drawn)	none (no result: SRC1 TRFRET art, SRC3 TRFRET art)
CC(Cc1n[nH]c(=S)o1)c1ccccc1 (stereo not drawn)	none
Cc1ccc(-c2csc(N/N=C/c3ccco3)n2)cc1	none (no result: SRC1 TRFRET art, SRC3 TRFRET art)
Cc1cc([N+](=O)[O-])ccc1N=Nc1c(N)[nH]n(-c2ccccc2)c1=O	SRC1 TRFRET art 2323
CN(C(=O)/C=C/c1cnc2ccccc2c1)C1CCCCC1	none
CCCCOc1ccc(NC2=NC3(CCCC3)N=C(N)N2)cc1	SRC2 TRFRET art 2220, PPARg SRC-2 ag 40.7 (no result: SRC1 TRFRET art, SRC3 TRFRET art)
COc1ccc(-c2csc3nc(C)nc(N4CCN(c5ccc(C(C)=O)cc5)CC4)c23)cc1OC	SRC3 TRFRET art 2053
COc1ccc2c(-c3ccccc3)cc(SCC(=O)NC(N)=O)nc2c1	PPARg SRC3 recr 33, SRC3 TRFRET art 4477
CCc1ccc2oc(C(=O)Nc3ccc(S(N)(=O)=O)cc3)c(C)c2c1	SRC1 TRFRET art 2324
CS(=O)(=O)c1ccc(C(=O)Nc2ccc(N3CCCCC3)cc2)c(Cl)c1	none
CCC(=O)N(Cc1ccco1)c1nc(C(=O)Nc2ccc(Cl)cc2)c(C)s1	SRC2 TRFRET art 1971
CCOCCn1c(=NC(=O)c2cc(Cl)sc2Cl)sc2cc(S(N)(=O)=O)ccc21	PPARg SRC3 recr 30, SRC3 TRFRET art 4758
OC1(c2ccc(Br)cc2)CN(c2ccccc2)C2=[N+]1CCS2 (stereo not drawn)	SRC3 TRFRET art 2102
